Data reported in PubChem BioAssay (NCI).
Values joined by “and” are separate entries in the source; they are usually repeats but may differ in a detail not shown here. Identical values can stand only once. This is part of a sample that, as a whole, favours compounds with a hit. Of some 83,000 tested, about 20% had one in any assay.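 Note: values are percent growth. 100 is the growth of untreated cells, values between 100 and 0 indicate rising inhibition; between -100 and 0 indicates cell death.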 Active and inactive are the calls of the source. The calls were made as follows: active = growth percent below 10; inactive = the rest.

Assays:
Assay in all cases: NCI-60 one-dose screen, 48 h (100 = growth as untreated, 0 = no growth, -100 = all killed)
Conditions in all cases: 10 µM unless noted
T-47D breast = tested on: T-47D breast
BT-549 breast = tested on: BT-549 breast
MDA-MB-435 melanoma = tested on: MDA-MB-435 melanoma
SW-620 colon = tested on: SW-620 colon
MCF7 breast = tested on: MCF7 breast
HCT-116 colon = tested on: HCT-116 colon
HCC-2998 colon = tested on: HCC-2998 colon
KM12 colon = tested on: KM12 colon

SMILES	growth (T-47D breast)	growth (BT-549 breast)	growth (MDA-MB-435 melanoma)	growth (SW-620 colon)	growth (MCF7 breast)	growth (HCT-116 colon)	growth (HCC-2998 colon)	growth (KM12 colon)
Cn1cc(-c2csc(-c3cn(CCOC(N)=O)c4ccccc34)n2)c2cccnc21	45.8% (inactive)	79.5% (inactive)	8.15% (active)	67.9% (inactive)	58.2% (inactive)	86.5% (inactive)	90.4% (inactive)	67% (inactive)
Cc1ccc2nc3ccccc3c(NCc3ccc(Cl)cc3)c2c1	57.9% (inactive)	75.6% (inactive)	70.3% (inactive)	32.1% (inactive)	-20.8% (active)	14.7% (inactive)	-79% (active)	77.1% (inactive)
CCCO/N=C/c1ccccn1	107% (inactive) and 93.9% (inactive)	90.8% (inactive)	107% (inactive) and 105% (inactive)	102% (inactive) and 110% (inactive)	89.2% (inactive) and 92.4% (inactive)	102% (inactive)	110% (inactive) and 105% (inactive)	101% (inactive) and 103% (inactive)
O=[N+]([O-])c1ccc2[nH]c3nccc(NCc4cccc(Cl)c4)c3c2c1	67.4% (inactive)	70% (inactive)	77% (inactive)	63.6% (inactive)	82.4% (inactive)	67.6% (inactive)	114% (inactive)	
O=C(N/N=C/c1ccc(O)cc1O)c1cccc(Nc2ccnc(C(F)(F)F)c2)c1	28.8% (inactive)	42.3% (inactive)	41% (inactive)	35.7% (inactive)	21.2% (inactive)	12.3% (inactive)	33.7% (inactive)	34.7% (inactive)
C[N+]1=C(/C=C\C=C\c2ccccc2)C(C)(C)c2ccccc21	-1.09% (active)	22.5% (inactive)	9.04% (active)	19.8% (inactive)	7.58% (active)	14.3% (inactive)	47.9% (inactive)	22.2% (inactive)
NCCOCCOc1ccccc1	101% (inactive)	106% (inactive)	107% (inactive)	102% (inactive)	91.2% (inactive)	99.4% (inactive)	94.2% (inactive)	105% (inactive)
N#C/C(=N\Nc1ccc(Cl)cc1)C(=O)Nc1cc(-c2ccccc2)nn1-c1ccccc1	14.7% (inactive)	11.4% (inactive)	28.6% (inactive)	21.4% (inactive)	16.9% (inactive)	8.26% (active)	39.4% (inactive)	32.4% (inactive)
COc1cc(-c2[nH]ncc2Nc2ccc(Cl)cc2)cc(OC)c1OC	46.4% (inactive)	29.8% (inactive)	55.5% (inactive)	82.6% (inactive)	41.9% (inactive)	58.4% (inactive)	83.4% (inactive)	63.5% (inactive)
CSc1nnc(-c2cc3c([nH]c4ccccc43)c(-c3cccc(O)c3)n2)n1-c1ccc(C)cc1	24.5% (inactive)	34.5% (inactive)	-49.5% (active)	30% (inactive)	5.16% (active)	23.8% (inactive)	54.2% (inactive)	26.3% (inactive)
O=C(Oc1ccc(CO[N+](=O)[O-])cc1)c1ccccc1	-37.4% (active)	-97% (active)	-94% (active)	-56.8% (active)	-54.4% (active)	-86.2% (active)	-81.9% (active)	-78.9% (active)
O=C(Nc1ccc2ncsc2c1)c1csc(Nc2ccc3[nH]ncc3c2)n1	36.4% (inactive)	73.4% (inactive)	-27.1% (active)	20.9% (inactive)	21.6% (inactive)	47.5% (inactive)	72.5% (inactive)	
Cc1nonc1-c1ccc2c(c1)OCO2	88.5% (inactive) and 98.4% (inactive)	111% (inactive) and 115% (inactive)	89.9% (inactive) and 109% (inactive)	105% (inactive) and 107% (inactive)	99.6% (inactive) and 98.3% (inactive)	112% (inactive) and 98.5% (inactive)	100% (inactive) and 107% (inactive)	95.4% (inactive) and 116% (inactive)
N#Cc1c(N)nnn1Cc1cc(=O)oc2ccc(O)cc12	98% (inactive)	111% (inactive)	105% (inactive)	104% (inactive)	96.8% (inactive)	89.3% (inactive)	110% (inactive)	107% (inactive)
BrC1=C(Br)C(Br)(Br)C(Br)=C1Br	77.9% (inactive)	88.9% (inactive)	75.6% (inactive)	80.1% (inactive)	50% (inactive)	65.1% (inactive)	103% (inactive)	103% (inactive)
COc1ccc(/C=C2\COc3ccc(O)c(O)c3C2=O)c(OC)c1OC	12.1% (inactive)	46.9% (inactive)	8.59% (active)	9.64% (active)	14.8% (inactive)	14.6% (inactive)	65.6% (inactive)	33.5% (inactive)
COc1cc(-c2nc3occn3c2-c2ccnc(NCCCNS(=O)(=O)c3ccc(O)cc3)n2)ccc1F	84.8% (inactive)	116% (inactive)	47.7% (inactive)	115% (inactive)	92.1% (inactive)	86.1% (inactive)	112% (inactive)	99.8% (inactive)
COc1ccc(-c2cc(=O)c3c(O)cc(O)cc3o2)cc1	101% (inactive) and 100% (inactive)	109% (inactive)	96.3% (inactive) and 96.5% (inactive)	106% (inactive) and 105% (inactive)	117% (inactive) and 106% (inactive)	103% (inactive) and 94.5% (inactive)	102% (inactive) and 104% (inactive)	91% (inactive) and 93.1% (inactive)
O=C(O)c1ccccc1Cc1ccc(F)c2ccccc12	101% (inactive) and 108% (inactive)	134% (inactive) and 106% (inactive)	110% (inactive) and 109% (inactive)	105% (inactive) and 95.8% (inactive)	99.2% (inactive) and 102% (inactive)	120% (inactive) and 101% (inactive)	109% (inactive) and 103% (inactive)	103% (inactive) and 104% (inactive)
C[C@]12CCc3c(ccc4cc(O)ccc34)[C@@H]1C[C@H](O)[C@@H]2O	98.8% (inactive)	94.7% (inactive)	99% (inactive)	96.4% (inactive)	132% (inactive)	104% (inactive)	109% (inactive)	108% (inactive)
COc1ccc(-c2nn3c(-c4cc(F)c(Cl)cc4Cl)nnc3s2)cc1	50.3% (inactive)	54.3% (inactive)	3.5% (active)	20.8% (inactive)	18.3% (inactive)	20.9% (inactive)	42.1% (inactive)	46.8% (inactive)
CCN(CC)CC#CCOC(=O)[C@]1(C)CCC[C@]2(C)c3ccc(C(C)C)cc3CC[C@@H]12	78.6% (inactive)	92.7% (inactive)	91.6% (inactive)	87.7% (inactive)	82.6% (inactive)	58.3% (inactive)	91.5% (inactive)	85.3% (inactive)
COc1ccc2c(c1)c(-c1nc(-c3c[nH]c4c(Cl)nccc34)cs1)cn2C	-4.46% (active)	98.8% (inactive)	98.3% (inactive)	103% (inactive)	8.44% (active)	92.7% (inactive)	74.6% (inactive)	30.8% (inactive)
Cc1ccc(-c2nc(SCC(=O)c3ccc(C#N)cc3)[nH]c(=O)c2C#N)cc1	100% (inactive)	101% (inactive)	106% (inactive)	112% (inactive)	96.5% (inactive)	88.9% (inactive)	107% (inactive)	93.6% (inactive)
O=C1OCC2=C1C(c1cccc(C(F)(F)F)c1)c1cc3c(cc1N2CCO)OCCO3 (configuration not stated)	51% (inactive)	41.7% (inactive)	-41.1% (active)	24.5% (inactive)	23.1% (inactive)	10.3% (inactive)	8.81% (active)	16.9% (inactive)
COc1cc(Cl)cc(-c2nn(C(=O)NS(=O)(=O)c3ccc(Cl)cc3)cc2-c2ccncc2)c1	90.8% (inactive)	41.2% (inactive)	87.5% (inactive)	114% (inactive)	102% (inactive)	95.2% (inactive)	99.3% (inactive)	92.9% (inactive)
CN1CCN(CCCN2c3ccccc3Sc3ccc(Cl)cc32)CC1	63.5% (inactive)	85.8% (inactive) and 91.1% (inactive)	30.3% (inactive) and 42.4% (inactive)	83.2% (inactive) and 94% (inactive)	37.2% (inactive) and 63.8% (inactive)	57.5% (inactive) and 70.6% (inactive)	66.8% (inactive)	73.8% (inactive) and 98.2% (inactive)
COc1ccc(C(=O)c2ccc(OC)c(OC)c2OC)cc1	44.5% (inactive) and 36.2% (inactive)	71.9% (inactive) and 50% (inactive)	-14.6% (active) and -29.5% (active)	15.6% (inactive) and 11.8% (inactive)	25.4% (inactive) and 16.5% (inactive)	30.5% (inactive) and 26.3% (inactive)	57.3% (inactive) and 45.6% (inactive)	29.5% (inactive) and 24.7% (inactive)
